{"source": "ChEMBL document CHEMBL3988442", "about": "“University of Dundee, Small-Polar-MMV Screening Library” (2021)", "note": "Among all 48,000 compounds or so, about 13,000 (27%) showed an effect of 50% or more. This is one part of the list.", "data": [{"test_system": "Wolbachia pipientis", "test": "Anti-Wolbachia Cell-Based Screen", "format": "functional", "design": "scale not given: in the data most compounds retested in dose-response had high values", "conditions": "5 µM", "units": {"Percent Effect": "%"}, "values": [{"molecule": "COc1ccccc1-c1cc(C(F)(F)F)c2c(C)nn(CC(=O)O)c2n1", "Percent Effect": -3.37}, {"molecule": "CC(=O)CN1CCC2(CC1)c1ccccc1[C@@H](N1CCSCC1)[C@@H]2O", "Percent Effect": -3.937}, {"molecule": "CCN(CC)C(=O)CN1CCC2(C=Cc3cc(Cl)c(C)cc3O2)CC1", "Percent Effect": 113.1}, {"molecule": "CS(=O)(=O)N1C[C@H]2N(c3ncccn3)CCC[C@@]2(C(=O)NCC2CC2)C1", "Percent Effect": 106.2}, {"molecule": "CCc1nc(C)c(C(=O)N2CCCC(c3noc(C)n3)C2)s1", "note": "(stereo not given)", "Percent Effect": -3.627}, {"molecule": "CN1CCN([C@@H]2CCN(Cc3ccc4cc(F)ccc4n3)C[C@H]2O)CC1", "Percent Effect": -21.32}, {"molecule": "CNC(=O)c1ccc(Cn2ccnc2S(C)(=O)=O)cc1", "Percent Effect": -4.025}, {"molecule": "O=C(c1ccc2c(c1)OCO2)N1CCCSCC1CN1CCCC1", "note": "(stereo not given)", "Percent Effect": 1.32}, {"molecule": "CN(CC(=O)N1CCCC1c1noc(C2CC2)n1)C1CC1", "note": "(stereo not given)", "Percent Effect": -4.612}, {"molecule": "CC(C)(C)OC(=O)N1CCN(c2ccc(F)cc2)CC1C(=O)O", "note": "(stereo not given)", "Percent Effect": 89.96}, {"molecule": "CCc1nc(N2CCN(c3ncccc3C#N)CC2)c2cnn(C)c2n1", "Percent Effect": -1.782}, {"molecule": "Cc1cccc(C(=O)N2CC(C(=O)NCC3CC3)C3(CCOCC3)C2)n1.O=C(O)C(F)(F)F", "note": "(stereo not given)", "Percent Effect": -7.832}, {"molecule": "CCn1nc(C)c(CCNC(=O)c2coc(CN3CCOCC3)c2)c1C", "Percent Effect": -5.303}, {"molecule": "c1ccc2c(Cc3nnc([C@H]4CCN(C5CCOCC5)C4)o3)c[nH]c2c1", "Percent Effect": 1.602}, {"molecule": "Cc1cnc(C(=O)N2CCC(C(=O)c3cc(F)ccc3F)CC2)cn1", "Percent Effect": 134}, {"molecule": "O[C@H]1CN(Cc2ccnc(N3CCCC3)n2)CC[C@@]12CCCO2", "Percent Effect": 120.1}, {"molecule": "O=C(CN1CCCC(c2noc(C3CC3)n2)C1)N1CCCC1", "note": "(stereo not given)", "Percent Effect": -17.34}, {"molecule": "Cc1noc(C)c1CN1CCc2ncnc(-c3cccnc3)c2CC1.O=C(O)C(F)(F)F.O=C(O)C(F)(F)F", "Percent Effect": 104.6}, {"molecule": "O=C(c1ccnc(-n2ccnc2)c1)N1CCCC(n2ccnc2)C1", "note": "(stereo not given)", "Percent Effect": 100.2}, {"molecule": "CC(C)(C)c1noc(CCCC(=O)N2CCNC(=O)C2)n1", "Percent Effect": -4.153}, {"molecule": "c1csc(-c2nc(CN3CCOC(Cn4cncn4)C3)co2)c1", "note": "(stereo not given)", "Percent Effect": 1.427}, {"molecule": "OC(CNCCn1cccn1)COc1ccc(F)cc1", "note": "(stereo not given)", "Percent Effect": 3.915}, {"molecule": "Cc1nc(C)c(S(=O)(=O)NC(=O)c2cccs2)s1", "Percent Effect": 102.2}, {"molecule": "COc1ccccc1OCCNc1snc(Cl)c1C#N", "Percent Effect": -4.663}, {"molecule": "N#Cc1cccc(C(=O)N2CC[C@H]3[C@H]2CCN3CC2CCOCC2)c1.O=C(O)C(F)(F)F", "Percent Effect": -18.46}, {"molecule": "Cc1ccccc1C(NC(=O)CNC(=O)c1ccoc1C)C(C)C", "note": "(stereo not given)", "Percent Effect": -4.038}, {"molecule": "O=C(CC1CCCCC1)N1C[C@H]2CC[C@@H]1CN(Cc1cccnc1)C2", "Percent Effect": -16.08}, {"molecule": "CNC(=O)[C@@H](c1ccccc1OC)N1CCC[C@H]1C(=O)NCCN(C)C.Cl.Cl", "Percent Effect": -2.091}, {"molecule": "CCn1nnnc1-c1cccc(NC(=O)CCn2cc(C)cn2)c1", "Percent Effect": 2.601}, {"molecule": "NC(=O)CN1CC2(CCC1=O)CCN(Cc1ccccc1F)CC2", "Percent Effect": -12.52}]}]}
